Shown are actives, neighbours in structure and some others; about 18% of the full set was active somewhere.
Six1-Eya2 inh – inhibitors of human Six1/Eya2 interaction. activity change, % (no concentration beside the values). 360,000 compounds, 0.56% hits. AlphaScreen GST-Six1/His-Eya2 binding, biochemical; stronger effect = lower value. Q15475+O00167. AID 651725; in the data active = activity change below about -65%; inconclusive = mostly about -30% to -63%
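Homogeneous AlphaScreen proximity assay pairing GST-Six1 with His-tagged Eya2 (added as 5X mix: 250 nM and 500 nM) in 50 mM Tris pH 8.0, 300 mM NaCl, 1 mM TCEP. Glutathione donor and nickel acceptor beads; 1 h, 37 °C, dark.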
TDP1 block – blocks human tyrosyl-DNA phosphodiesterase 1; Q9NUW8; recombinant TDP1, AlphaScreen DNA substrate cleavage; Potency, µM (top dose mostly 130 µM), for inactives: at the top dose activity change, negative = inhibition, hits mostly inhibitors; 350,000 compounds, 0.28% hits; AID 485290; note: potency is the fitted concentration of half-maximal effect; nearly all actives have a fitted effect of over 40% in size
Target sequence (Q9NUW8 whole entry, looked up): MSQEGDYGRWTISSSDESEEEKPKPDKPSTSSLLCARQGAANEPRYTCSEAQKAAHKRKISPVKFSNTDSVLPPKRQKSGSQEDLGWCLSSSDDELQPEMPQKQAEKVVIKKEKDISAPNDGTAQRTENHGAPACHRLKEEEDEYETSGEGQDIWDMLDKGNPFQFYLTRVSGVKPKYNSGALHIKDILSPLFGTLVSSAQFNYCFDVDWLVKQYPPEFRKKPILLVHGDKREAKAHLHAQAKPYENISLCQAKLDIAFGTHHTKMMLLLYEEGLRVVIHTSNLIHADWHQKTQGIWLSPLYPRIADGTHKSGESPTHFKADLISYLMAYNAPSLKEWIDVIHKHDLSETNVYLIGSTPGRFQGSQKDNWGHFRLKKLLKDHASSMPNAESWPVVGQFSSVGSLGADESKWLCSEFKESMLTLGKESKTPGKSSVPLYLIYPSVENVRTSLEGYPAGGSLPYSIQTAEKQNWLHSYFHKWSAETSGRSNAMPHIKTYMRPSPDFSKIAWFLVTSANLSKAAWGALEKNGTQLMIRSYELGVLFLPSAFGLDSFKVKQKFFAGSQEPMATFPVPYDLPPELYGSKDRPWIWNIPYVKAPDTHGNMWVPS
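Signal: AlphaScreen proximity between streptavidin donor and anti-FITC acceptor beads on intact substrate. Reaction: Tdp1 1 nM, substrate 15 nM final, 5 min RT after 15 min compound preincubation.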
DT40 TDP1 no CPT – qHTS for Inhibitors of human tyrosyl-DNA phosphodiesterase 1 (TDP1): qHTS in cells in absence of CPT | DT40 Tdp1-/- hTDP1 cells, no CPT, ATP luminescence, 48 h | Potency, µM (highest dose often 46.2 µM), inactives show top-dose activity change, negative = growth inhibition, most hits filed as inhibitors | 420,000 compounds, 15% hits | AID 686978, 2013; note: potency is the fitted concentration of half-maximal effect; nearly all actives have a fitted effect of over 55% in size
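Growth of hTDP1-complemented DT40 Tdp1-knockout cells is measured by ATP luminescence after at least 48 hr compound exposure at 37 °C, with DMSO substituting for the 20 nM CPT used in the parallel screen.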
TDP1 cell CPT – growth inhibition of DT40 Tdp1-/-;hTDP1 cells with camptothecin (screen for TDP1 inhibitors); Potency, µM (highest dose often 46.2 µM), for the others: at the top dose activity change, negative = growth inhibition, usual class: inhibitors; AID 686979; 420,000 compounds, 12% hits; chicken DT40 Tdp1-/-;hTDP1 cells + 20 nM CPT, ATP luminescence, 48 h; note: potency is the fitted concentration of half-maximal effect; nearly all actives have a fitted effect of over 55% in size
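Chicken DT40 Tdp1-/- cells stably complemented with human TDP1 were seeded at 400 cells/well in medium containing 20 nM camptothecin, exposed to pin-transferred compounds, and grown at 37 °C for at least 48 hr. Viability was read as ATP luminescence.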
IL-1B inflam inh – inflammasome signaling inhibition, IL-1 beta readout; THP-1 LPS/ATP IL-1B secretion, AlphaLISA, 16 h; stronger effect = lower value; activity change, % at 57.5 µM; 360,000 compounds, 4.7% hits; AID 743279; in the data active = activity change below about -50%; inconclusive = mostly about -30% to -49%
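Secreted IL-1B measured by AlphaLISA bead assay after 16 h compound exposure of THP-1 cells; compounds (final up to 57.5 uM) added 1 h before LPS (250 ng/mL) and ATP (1.25 mM) stimulation; lower signal means less secretion.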
CtBP-E1A inh – inhibitors of CtBP/E1A interaction; AlphaScreen GST-E1A/His-CtBP binding, 1536-well; stronger effect = lower value; activity change, % (test concentration not listed); 340,000 compounds, 0.49% hits; AID 651724; in the data active = activity change below about -65%; inconclusive = mostly about -30% to -63%
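In 5 uL wells, 23 nL compound meets equimolar GST-E1A and His-CtBP (5X stock 125 nM each) for 2 h, 37 °C. Beads (5X, 50 ug/mL) then 1 h, 37 °C, dark.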
Numbers without * were called inactive. Unless noted, calls come from the whole dose curve; as a rule, active = well fitted curve in the direction sought with a large enough effect; inconclusive = small, poorly fitted or top-dose-only effect, or another doubt; inactive = no such curve, though single readings can be large; an effect the other way counts as inactive or inconclusive. % is set by controls: 0 for no effect and ±100 for the full control effect.

For CN(C)CCCn1c(SCC(=O)N2c3ccccc3Sc3ccccc32)nc2ccccc2c1=O the results were Six1-Eya2 inh -9, TDP1 block 5%, DT40 TDP1 no CPT 23µM*, TDP1 cell CPT inconclusive, IL-1B inflam inh -102* and CtBP-E1A inh -24.
Screening Cc1cc(=O)oc2cc(NC(=O)CC3(CC(=O)O)CCCC3)ccc12 returned Six1-Eya2 inh -5, TDP1 block 5%, DT40 TDP1 no CPT 7%, TDP1 cell CPT 19% and CtBP-E1A inh -6.
For Cc1ccc2c(c1)c1c3n2CCN(CC(O)CNC(C)C)C3CCC1 (stereo not given) the results were Six1-Eya2 inh -8, DT40 TDP1 no CPT inconclusive, TDP1 cell CPT inconclusive, IL-1B inflam inh -57* and CtBP-E1A inh -8.
For COC(=O)c1ccc2nc(-c3ccc(F)cc3)c(Cc3cccc(F)c3)n2c1 the results were Six1-Eya2 inh 0, DT40 TDP1 no CPT -28%, TDP1 cell CPT -28%, IL-1B inflam inh 0 and CtBP-E1A inh 5.
COc1ccc(NC(=O)CN2CCC(C(=O)c3ccc(C)cc3)CC2)c(OC)c1 was read as Six1-Eya2 inh -5, TDP1 block 0%, DT40 TDP1 no CPT inconclusive, TDP1 cell CPT inconclusive, IL-1B inflam inh 13 and CtBP-E1A inh -3.
For CCOc1ccc(NS(=O)(=O)c2cc(C(=O)NCCCN3CCCC3=O)ccc2C)cc1 the results were Six1-Eya2 inh -2, TDP1 block 1%, DT40 TDP1 no CPT -15%, TDP1 cell CPT -17% and IL-1B inflam inh 0.
`CC(C)(C)C(=O)Nc1ccc(C(=O)OC2CCCCC2)cc1` gave Six1-Eya2 inh 4, TDP1 block 2%, DT40 TDP1 no CPT 21µM*, TDP1 cell CPT 26µM*, IL-1B inflam inh -30 and CtBP-E1A inh 10.
`CC(C)C[C@H]1CNC(=S)N1CC1CCN(CCC23CC4CC(CC(C4)C2)C3)CC1` gave Six1-Eya2 inh -2, DT40 TDP1 no CPT 16µM*, TDP1 cell CPT inconclusive, IL-1B inflam inh -50* and CtBP-E1A inh -4.
CCS(=O)(=O)N1CCc2cc(C(=O)Nc3cccc(NC(C)=O)c3)ccc21 was read as TDP1 block 6%, DT40 TDP1 no CPT inconclusive and TDP1 cell CPT inconclusive.
For COc1ccc(OC)c(NC(=O)Cn2cnc3sc(C)c(S(=O)(=O)N4CCN(c5ccccc5OC)CC4)c3c2=O)c1 the results were TDP1 block 6%, DT40 TDP1 no CPT inconclusive and TDP1 cell CPT 21µM*.
CCOC(CNC(=O)CN1C(=O)COc2ccc(S(=O)(=O)N3CCOCC3)cc21)OCC was read as Six1-Eya2 inh 3, TDP1 block 0%, DT40 TDP1 no CPT 27%, TDP1 cell CPT -2%, IL-1B inflam inh -2 and CtBP-E1A inh -7.
`CCCCC(c1nnnn1CC1CCCO1)N1CCN(c2nc3ccccc3s2)CC1` (stereo not given) gave Six1-Eya2 inh -5, TDP1 block 5%, DT40 TDP1 no CPT inconclusive, TDP1 cell CPT 23µM*, IL-1B inflam inh -12 and CtBP-E1A inh 5.
For CC1=C(C(=O)Nc2ccc(F)cc2)C(c2ccc(N(C)C)cc2)NC(=O)N1 (stereo not given) the results were DT40 TDP1 no CPT -13% and TDP1 cell CPT 2%.
`Cc1ccc(S(=O)(=O)Nc2cncnc2NS(=O)(=O)c2ccc(C)cc2)cc1` gave Six1-Eya2 inh -9, DT40 TDP1 no CPT inconclusive, TDP1 cell CPT inconclusive, IL-1B inflam inh -16 and CtBP-E1A inh -4.
